SMILES strings stand for the structures. A number with no mark means an inactive call. How the calls were made is not given here.

This assay deals with Pantothenate synthetase (Mycobacterium tuberculosis (strain ATCC 25618 / H37Rv)) (UniProt P9WIL5). The assay is described as follows: Coupled enzyme confirmation of inhibitors against recombinant Mtb PanC (AID 375).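 Further: 0% = full reaction with vehicle and 100% = no enzyme background.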 The conditions noted are these: coupled enzyme assay; at 10 µM, active compounds read high.
Sequence of Pantothenate synthetase (Mycobacterium tuberculosis (strain ATCC 25618 / H37Rv)) (P9WIL5 whole entry, looked up): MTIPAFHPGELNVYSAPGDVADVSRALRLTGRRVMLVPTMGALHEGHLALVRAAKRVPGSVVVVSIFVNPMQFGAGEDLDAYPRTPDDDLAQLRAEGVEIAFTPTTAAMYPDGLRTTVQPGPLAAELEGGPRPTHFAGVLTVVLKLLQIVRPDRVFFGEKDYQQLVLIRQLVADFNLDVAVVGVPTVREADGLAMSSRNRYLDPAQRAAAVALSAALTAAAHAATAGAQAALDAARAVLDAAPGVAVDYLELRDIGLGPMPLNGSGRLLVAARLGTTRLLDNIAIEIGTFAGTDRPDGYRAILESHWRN
For the molecule `O=C(OC1CCOC1=O)c1ccc(S(=O)(=O)N2CCCCCC2)cc1` (configuration not stated), the inhibition is 0%.

Take `COc1ccc(Br)cc1CNC(=O)CCc1nc(-c2ccc(C)cc2)no1`: the inhibition was 4%. On to `CC(C)Cn1c(CN(Cc2ccccc2)Cc2ccccc2)nc2c1c(=O)n(C)c(=O)n2C`, for which the inhibition was 5%. Next, `Cc1ccc(C(=O)CSc2nnc(-c3cccnc3)n2N)cc1`: 5%; `Cc1cc(C(=O)NCCN2CCCCC2C)n(-c2ccccc2)n1` (configuration not stated): 0%; `COC(=O)c1ccccc1S(=O)(=O)N(CCCO)Cc1cc2c(C)ccc(C)c2[nH]c1=O`: 2%. For `CCCCOc1ccc(OCCCN2CCOCC2)cc1` the value was 2%.

As to `CC(C)NC(=O)CSc1nc2ccccc2n1-c1ccccc1`, the inhibition is 1%. For `O=c1cc(COn2nnc3ccc(C(F)(F)F)cc32)nc2sccn12` the value was 0%; for `C=CCOC(=O)CCC(=O)Nc1cc(OC)nc(OC)n1`, 0%; for `CC1c2nc3ccccc3n2C(CC(=O)NCc2ccccn2)C(=O)N1Cc1ccccc1` (configuration not stated), 0%.

Regarding `Cc1occc1C(=O)N1CCN(Cc2ccccc2)CC1`, the inhibition was 0%. Next, `COc1ccc2ccccc2c1CN1CCN(C)CC1`: 3%; `CCOC(=O)c1c(C)n(OCc2ccccc2)c2ccc3c(no[n+]3[O-])c12`: 0%; `CCc1ccccc1NC(=O)c1cnc2n(c1=O)CCS2`: 2%. Next, `c1ccc(CCn2nnnc2CN2CCN(C3CCCC3)CC2)cc1`: 2%. On to `Cc1c(=O)n(OCc2ccccn2)c2ccccc2[n+]1[O-]`, for which the inhibition is 0%.

By inhibition is commonly meant the share of the control response that was lost under treatment.
